Active and inactive are the calls of the source. No stated cut-off is given here; in the data, active means inhibition of mean fluorescence above about 33%; inactive means the rest.
Assay: quorum sensing inhibitors in bacterial reporter, SAR follow-up, flow cytometry, SAR analogs (AID 1014);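 further: Staphylococcus aureus RN6390 with RNAIII-GFP reporter stimulated by AIP; bacteria incubated with compound for 3 hours at 37 °C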
Conditions: at 20 µM, stronger effect = higher value; inhibition of percent positive cells: flow cytometry fluorescence, measured here: percent reporter-positive cells

O=CN1CCN(C(C(=O)NC2CCCC2)c2cc3c(cc2[N+](=O)[O-])OCO3)CC1 (centres undefined)
inhibition of mean fluorescence: -8.7% (inactive)
inhibition of percent positive cells: -0.6%

CC(C)(C)c1ccc(S(=O)(=O)c2n[nH]n3c2nc(=O)c2ccccc23)cc1
inhibition of mean fluorescence: 13.3% (inactive)
inhibition of percent positive cells: -1.8%

Cc1cc(C)cc(Nc2nc3c(S(=O)(=O)c4ccccc4)nnn3c3ccccc23)c1
inhibition of mean fluorescence: 0.4% (inactive)
inhibition of percent positive cells: 0.1%

O=C(NCC(c1cccnc1)N1CCN(c2ccc(F)cc2)CC1)c1cccc(Cl)c1 (centres undefined)
inhibition of mean fluorescence: -11.7% (inactive)
inhibition of percent positive cells: -0.1%

Cc1ccc2occ(/C=C/C(=O)c3ccc(O)cc3)c(=O)c2c1
inhibition of mean fluorescence: -0.6% (inactive)
inhibition of percent positive cells: -0.1%

CCCCc1oc2ccccc2c1C(=O)c1ccc(O)cc1
inhibition of mean fluorescence: 84.9% (active)
inhibition of percent positive cells: 43.2%

N#Cc1c(NC(=O)COC(=O)c2c3c(nc4ccccc24)CCCC3)sc2c1CCCC2
inhibition of mean fluorescence: -13.5% (inactive)
inhibition of percent positive cells: -0.1%

CCOC(=O)c1c(C)oc2cc(Br)c(O)c(Br)c12
inhibition of mean fluorescence: 55.9% (active)
inhibition of percent positive cells: 0.7%

COc1ccc(Nc2ccccc2C(=O)O)cc1
inhibition of mean fluorescence: 0.6% (inactive)
inhibition of percent positive cells: -2.8%

CCN1CCN(C(C(=O)NC2CCCC2)c2cc3c(cc2[N+](=O)[O-])OCO3)CC1 (centres undefined)
inhibition of mean fluorescence: -8.6% (inactive)
inhibition of percent positive cells: -0.6%

CN1CCN(C(=O)C(=O)Nc2ccc3c(c2)OCO3)CC1
inhibition of mean fluorescence: -2.5% (inactive)
inhibition of percent positive cells: 0.1%

CC1CCN(CCC(=O)Nc2ccc3c(c2)OCO3)CC1
inhibition of mean fluorescence: 10% (inactive)
inhibition of percent positive cells: 1.6%

CC(=O)c1cc2cc(O)ccc2o1
inhibition of mean fluorescence: -1% (inactive)
inhibition of percent positive cells: 0.8%

N#Cc1c(NC(=O)COC(=O)CN2C(=O)c3ccccc3C2=O)sc2c1CCCC2
inhibition of mean fluorescence: -2.3% (inactive)
inhibition of percent positive cells: -0.2%

COc1cccc(Nc2c(F)c(OC)c(F)c(F)c2C(=O)O)c1
inhibition of mean fluorescence: -6.6% (inactive)
inhibition of percent positive cells: 0%

Cc1ccccc1C(=O)N1CCC(C(=O)Nc2ccc3c(c2)OCO3)CC1
inhibition of mean fluorescence: -8.8% (inactive)
inhibition of percent positive cells: -0.4%

COC(=O)c1c(C)oc2cc(Br)c(O)cc12
inhibition of mean fluorescence: -18% (inactive)
inhibition of percent positive cells: -1%

CC(C)c1ccc(NC(=O)C(c2ccc3c(c2)OCO3)N2CCC3(CC2)OCCO3)cc1 (centres undefined)
inhibition of mean fluorescence: 15.2% (inactive)
inhibition of percent positive cells: -0.8%

COc1ccc(S(=O)(=O)c2nnn3c2nc(Nc2ccccc2C)c2ccccc23)cc1
inhibition of mean fluorescence: -17.1% (inactive)
inhibition of percent positive cells: 0.4%

COc1ccc(NC(=O)C(c2cc3c(cc2[N+](=O)[O-])OCO3)N2CCCCC2)cc1 (centres undefined)
inhibition of mean fluorescence: -14.1% (inactive)
inhibition of percent positive cells: -1.6%

O=C(NCC(c1cccnc1)N1CCN(c2ccccc2F)CC1)c1ccccc1 (centres undefined)
inhibition of mean fluorescence: -24.2% (inactive)
inhibition of percent positive cells: -1.5%

O=C(NCCN1CCN(C(=O)c2cc(F)c(F)cc2Cl)CC1)c1cc(F)c(F)cc1Cl
inhibition of mean fluorescence: -25.7% (inactive)
inhibition of percent positive cells: -1.2%

CCOC(=O)C1CCN(C(C(=O)Nc2ccc3c(c2)OCO3)c2ccccc2)CC1 (centres undefined)
inhibition of mean fluorescence: -1% (inactive)
inhibition of percent positive cells: -0.4%

CC(C)c1ccc(NC(=O)C(c2cc3c(cc2[N+](=O)[O-])OCO3)N2CCOCC2)cc1 (centres undefined)
inhibition of mean fluorescence: 8.1% (inactive)
inhibition of percent positive cells: 0.7%

O=C(NC1CCCC1)C(c1cc2c(cc1[N+](=O)[O-])OCO2)N1CCCC1 (centres undefined)
inhibition of mean fluorescence: -3.7% (inactive)
inhibition of percent positive cells: -0.1%

COc1c(F)c(F)c(C(=O)O)c(Nc2cccc(C)c2)c1F
inhibition of mean fluorescence: -11.5% (inactive)
inhibition of percent positive cells: -1.3%

O=C(NCC(c1cccnc1)N1CCOCC1)c1cccc(Cl)c1 (centres undefined)
inhibition of mean fluorescence: -6.2% (inactive)
inhibition of percent positive cells: 0.6%

N#Cc1c(NC(=O)CCN2C(=O)c3ccccc3C2=O)oc(-c2ccccc2)c1-c1ccccc1
inhibition of mean fluorescence: 19.7% (inactive)
inhibition of percent positive cells: -0.3%

CC1CCCN(C(C(=O)Nc2ccc3c(c2)OCCO3)c2ccccc2)C1 (centres undefined)
inhibition of mean fluorescence: 91.5% (active)
inhibition of percent positive cells: 63.1%

O=C(O)c1c(F)c(F)c(F)c(F)c1Nc1cccc(C(F)(F)F)c1
inhibition of mean fluorescence: 6% (inactive)
inhibition of percent positive cells: -0.1%

O=C(Nc1ccc2c(c1)OCO2)C(c1ccc(Cl)cc1)N1CCN(C(=O)c2ccco2)CC1 (centres undefined)
inhibition of mean fluorescence: 2.2% (inactive)
inhibition of percent positive cells: -0.3%

Cc1cc(C)cc(Nc2c(F)c(F)c(F)c(F)c2C(=O)O)c1
inhibition of mean fluorescence: 14% (inactive)
inhibition of percent positive cells: -0.2%
